Hits are enriched below; roughly 2.2% of the tested compounds scored in any of these assays.
proKLK7 act – activates the human kallikrein-7 zymogen | purified proKLK7, EDANS-DABCYL substrate fluorescence; 100% is mature enzyme control, 0% vehicle | activation, % at 7 µM | actives 0.9% (n = 370,000) | AID 652039;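 active = activation above the mean of all tested compounds plus 3 SD, computed per campaign excluding outliers beyond control limits, cut at about 13% in these data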
GC-A act – GC-A (human) enzyme activation | activation, % at 10 µM | AID 1671463 | P16066 | HEK293 GC-A cells, cGMP TR-FRET, EC30 ANP; 0% at EC30 ANP, 100% saturating ANP | actives 0.14% (n = 370,000); in the data active = activation above about 40%
ADAM17 inh – inhibits human ADAM17 | recombinant ADAM17, EDANS/DABCYL FRET peptide cleavage | AID 720648 | actives 0.83% (n = 370,000) | inhibition, % at 6.95 µM | P78536;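 active = inhibition above the mean of compounds lying between control limits plus 3 SD, set per campaign, cut at about 8.5% in these data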;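 also: 0% = DMSO-only wells as the low control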
Target sequence (P78536 215-824 limits assumed): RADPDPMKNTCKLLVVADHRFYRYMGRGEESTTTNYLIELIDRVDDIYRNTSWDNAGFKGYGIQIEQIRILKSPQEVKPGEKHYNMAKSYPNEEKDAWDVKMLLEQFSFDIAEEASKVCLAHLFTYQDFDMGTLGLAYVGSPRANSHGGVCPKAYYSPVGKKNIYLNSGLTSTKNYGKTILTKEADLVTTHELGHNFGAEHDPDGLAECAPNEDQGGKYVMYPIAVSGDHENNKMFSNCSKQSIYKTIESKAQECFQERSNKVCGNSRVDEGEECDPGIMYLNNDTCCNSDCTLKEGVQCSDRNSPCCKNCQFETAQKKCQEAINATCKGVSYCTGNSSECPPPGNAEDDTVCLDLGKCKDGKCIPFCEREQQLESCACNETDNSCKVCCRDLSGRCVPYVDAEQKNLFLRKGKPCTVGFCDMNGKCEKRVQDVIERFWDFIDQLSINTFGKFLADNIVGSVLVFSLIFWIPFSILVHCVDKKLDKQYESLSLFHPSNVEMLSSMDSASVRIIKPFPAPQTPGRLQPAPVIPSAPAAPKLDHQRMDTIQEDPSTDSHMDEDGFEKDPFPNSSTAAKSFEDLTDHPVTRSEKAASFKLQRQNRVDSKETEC
GC-B act – GC-B (human) receptor activation; P20594; HEK293-GC-B cells, CNP EC30, cGMP TR-FRET; 0% at EC30 CNP, 100% saturating CNP; activation, % at 10 µM; actives 0.11% (n = 370,000);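 active = activation at 10 µM reaching about 35% in either raw or pattern-adjusted values, limit read from the data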
ADAM10 inh – inhibits human ADAM10. O14672. recombinant ADAM10, EDANS/DABCYL FRET peptide cleavage, 3 h. inhibition, % at 7 µM. actives 0.62% (n = 370,000);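 active = inhibition above a per-campaign cutoff equal to the mean of compounds falling between control-based bounds plus 3 SD, cut at about 20% in these data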;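 also: 0% = DMSO wells while the 100% control is not disclosed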
ADAM10 ctr – inhibits human ADAM10 in ADAM17 exosite counter-screen | actives 47% (n = 2,900) | inhibition, % at 6.95 µM | shares compounds with ADAM17 inh | recombinant ADAM10, EDANS/DABCYL FRET peptide cleavage, 3 h;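 active = mean inhibition over the triplicate runs exceeds the activity threshold set in the earlier primary screen, cut at about 20% in these data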;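 also: 0% = DMSO wells and 100% = marimastat wells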
ADAM17 confirm – confirmation of inhibitors of human ADAM17. shares compounds with ADAM17 inh. recombinant ADAM17, EDANS/DABCYL QFRET peptide cleavage. inhibition, % at 6.95 µM. actives 65% (n = 2,900). AID 743257;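 active = mean inhibition across replicates above the hit cutoff set in the primary screen, cut at about 8.5% in these data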;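 also: 0% = DMSO wells and 100% = marimastat wells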
An asterisk follows results filed as active; / = not tested or not shown.

SMILES	proKLK7 act	GC-A act	ADAM17 inh	GC-B act	ADAM10 inh	ADAM10 ctr	ADAM17 confirm
CCCCN1CN2Cc3cc(F)ccc3C2CS1(=O)=O (stereo not given)	-0.4	0.0	1.2	-0.9	1.2	/	/
CCOc1ccc(-n2c(SCC(=O)Nc3ccc(S(=O)(=O)Nc4nccs4)cc3)nnc2-c2ccco2)cc1	-0.2	0.1	4.4	2.3	4.2	/	/
CN1CC(c2ccccc2)C2(SC(=S)N(Cc3ccco3)C2=O)C12C(=O)Nc1ccccc12 (stereo not given)	0.1	-31.7	10.1*	-26.0	25.7*	37.0*	23.6*
CCCC(=O)N1CCC[C@]2(CC[C@H](CCC#N)O2)C1	-0.3	4.5	0.6	-0.5	-4.2	/	/
CCOC(=O)CC(=O)CSCC(=O)Nc1ccc(C)cc1	-1.1	2.2	9.1*	-0.8	0.8	6.2	7.2
COc1cc2c(c(O)c1OC)-c1c(cc(OC)c(OC)c1OC)C[C@@H](C)[C@@H](C)C2	-0.5	-2.2	8.8*	-0.4	-2.0	12.6	7.3
O=[N+]([O-])c1ccc(Nc2ccc(F)cc2)nc1	-0.5	-0.9	10.0*	-2.1	2.6	3.0	4.8
Cc1c(C(=O)N2CCN(S(=O)(=O)c3ccccc3)CC2)oc2ccc(Br)cc12	0.6	-2.0	10.1*	-3.5	12.0	23.7*	14.4*
CC(=O)Nc1ccc(C(=O)OCC(=O)c2cccc([N+](=O)[O-])c2)cc1	-0.5	-0.7	3.9	0.4	4.7	/	/
CCOC(=O)c1c(C)[nH]c(C)c1C(=O)COC(=O)/C=C/c1cccc(C(F)(F)F)c1	0.2	-0.9	12.0*	4.9	10.6	26.7*	15.3*
O=C(Nc1ccc(Oc2ccc(NC(=O)c3ccco3)c(NC(=O)c3ccco3)c2)cc1)c1ccco1	0.0	3.4	2.7	-0.5	7.1	/	/
O=C1c2ccccc2C(Nc2cccnc2)N1Cc1ccc2c(c1)OCO2 (stereo not given)	-0.4	-2.0	-0.3	-2.9	-12.4	/	/
C=CC[C@@]1(c2ccccc2)Oc2ccccc2-c2nc3ccccc3nc21	-14.5	-5.8	-25.8	3.1	-101.5	/	/
COc1ccc(C2C(C(=O)Nc3ccc(F)cc3F)CCC(=O)N2c2ccc(OC)cc2)cc1 (stereo not given)	-0.2	-2.8	0.7	-0.9	-4.1	/	/
CCOC(=O)c1cnc2ccc(OCC)cc2c1N(C)Cc1ccccc1	-1.2	-12.3	9.4*	-6.3	6.5	24.2*	15.0*
CC(=O)c1ccc(NC(=S)NC(=O)/C=C/c2ccco2)cc1	-0.5	-1.5	-0.7	-4.8	-1.0	/	/
COc1cccc(C(=O)OCn2nnc3ccccc3c2=O)c1OC	0.2	2.9	8.9*	-3.3	6.0	-0.1	0.4
C=CCn1c(COc2ccc(C)cc2)nnc1SCc1ccc([N+](=O)[O-])cc1	0.3	-7.0	3.2	-7.2	4.6	/	/
Oc1ccc(C[C@H]2CNC(=S)N2CC2CCCN2C[C@H](Cc2ccc(O)cc2)N2C[C@H](Cc3ccc(O)cc3)N(CC3CCCCCC3)C2=S)cc1 (stereo not given in full)	-0.3	0.7	9.2*	-1.0	22.6*	30.6*	18.4*
CCCc1ccc(C(O)c2ncc(-c3ccccc3F)[nH]2)cc1 (stereo not given)	-0.2	2.1	9.2*	-0.8	15.7	8.7	4.6
S=c1[nH]nc(C2CCCCC2)n1/N=C/C=C/c1ccccc1	0.1	0.5	9.2*	4.3	16.9	19.4	11.1*
COc1cc(C=NN2CCN(C(c3ccccc3)c3ccccc3)CC2)cc(OC)c1OC(C)=O	0.2	-0.3	0.9	1.3	-8.1	/	/
CC(c1ccc(NC(=O)OC(C)(C)C)cc1)c1cn(C)c2ccccc12 (stereo not given)	0.3	0.3	2.8	1.2	3.0	/	/
CCc1ccc2[nH]cc(S(=O)(=O)c3ccc(C)c(C)c3)c(=O)c2c1	-4.2	-1.9	-1.4	-5.6	6.7	/	/
Cc1ccc(SCc2cc(=O)c3c(=O)n(-c4ccccc4)[nH]c3[nH]2)cc1	0.4	-1.6	10.0*	2.7	2.1	21.6*	13.9*
SMILES	proKLK7 act	GC-A act	ADAM17 inh	GC-B act	ADAM10 inh	ADAM10 ctr	ADAM17 confirm
CN(C)C=Nc1ccc(Cn2cnc3nc4ccc(Cl)cc4cc3c2=O)cc1	0.2	6.6	-25.9	-9.0	-102.7	/	/
Cc1c([N+](=O)[O-])cnc(Sc2ccccc2)c1[N+](=O)[O-]	-0.1	1.9	10.4*	2.1	3.7	4.8	2.9
O=C(Cc1c[nH]c2ccccc12)Nc1ccc(Nc2cccnc2)c(-c2cc(F)cc(F)c2)c1	-0.5	-3.0	-8.8	-6.8	-19.9	/	/
Cc1cccc(/C=N/n2c(-c3ccncc3)n[nH]c2=S)c1	-0.2	8.0	11.1*	-2.3	9.5	12.0	3.8
Cc1cc(OCC(=O)OCC(=O)NCc2ccc3c(c2)OCO3)ccc1Cl	-0.2	0.1	10.8*	2.6	-5.2	9.3	9.1*
COc1ccc(Cn2c(SC)nc3ccccc32)cc1[N+](=O)[O-]	0.4	-1.3	8.7*	-2.8	15.7	9.8	1.8
CCC(=O)N(CCC(c1ccccc1)c1ccco1)Cc1cccs1 (stereo not given)	-0.7	-11.8	9.8*	-7.3	2.7	-1.8	1.2
COC(=O)[C@H](CC(C)C)NCc1cccc(CN[C@@H](CC(C)C)C(=O)OC)c1	-0.7	0.1	8.9*	6.0	6.8	7.3	3.5
CCCCn1c(-c2csc3c2CCCC3)n[nH]c1=S	0.3	-2.7	12.8*	-3.2	5.6	9.5	4.9
Cc1cc(NS(=O)(=O)C2CCN(C(=O)Cc3ccc(Cl)c(Cl)c3)CC2)no1	0.4	3.0	0.3	-6.4	0.3	/	/
O=C1OC(Cc2ccccc2)(c2ccccc2)c2ccccc21 (stereo not given)	0.8	-6.0	11.5*	-3.9	18.5	7.8	1.9
CN(Cc1ccc(F)cc1)C(=O)c1cccc(OCc2ccccc2)c1	0.6	-4.6	8.7*	0.6	13.1	7.3	12.0*
O=C(Cn1cnc2ccccc2c1=O)N1CCN(Cc2ccc(F)cc2)CC1	-1.0	1.4	-2.0	-2.5	3.6	/	/
Cc1noc(C)c1C(=O)OCC(=O)Nc1ccccc1Oc1ccccc1	-0.3	-8.4	8.7*	-2.1	11.8	5.9	11.2*
N#C/C(=N\Nc1ccccc1Cl)C(=O)c1ccccc1	0.2	4.0	-4.4	1.1	-9.1	/	/
O=S1(=O)c2c(cccc2N2CCC[C@H]2CO)OCCCN1C1CC1	-0.1	-1.3	-6.9	0.6	-9.4	/	/

Screens from PubChem BioAssay.
